LASV entry inh – qHTS for Inhibitors of binding or entry into cells for Lassa Virus. hit rate 1.2% among 300,000. Lassa virus pseudotype entry inhibition, cell reporter. AID 540256, 2011. Potency, µM (top dose mostly 37.9 µM), for the others: at the highest dose activity change, negative = inhibition, hits mostly inhibitors; calls by dose curve; tested in HEK293 cells; also: nearly all actives have a fitted effect of over 50% in size
VACV mCherry inh – qHTS for Stage-Specific Inhibitors of Vaccinia Orthopoxvirus: mCherry Reporter Primary qHTS; Vaccinia virus mCherry reporter infection, fluorescence; Potency, µM (series often up to 36.5 µM), inactives show at the top dose activity change, negative = inhibition, usual class: inhibitors; hit rate 0.63% among 310,000; AID 720579, 2013; calls by dose curve; tested in A549 cells; also: nearly all actives have a fitted effect of over 35% in size
MARV entry inh – qHTS for inhibitors of binding or entry into cells for Marburg Virus; Marburg virus pseudotyped entry inhibition, cell reporter; Potency, µM (top dose mostly 37.8 µM), for the others: at the top dose activity change, negative = inhibition, actives largely listed as inhibitors; hit rate 1.8% among 300,000; AID 540276, 2011; calls by dose curve; tested in HEK293 cells
HCV inhibitor – qHTS Assay for Inhibitors of Hepatitis C Virus (HCV) | Potency, µM (highest dose often 41.8 µM), inactives show top-dose activity change, negative = inhibition, usual class: inhibitors | Huh7.5.1 HCVcc-Cre infection, luciferase reporter, 44 h | hit rate 3.4% among 340,000 | AID 651820, 2012; active = well fitted inhibition curve with a large enough effect; inconclusive = small, poorly fitted or top-dose-only effect, or another doubt; inactive = no such curve, though single readings can be large or run the other way
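Compounds are dispensed onto cells plated 4 h earlier at 1,000 per well, with HCVcc-Cre virus (about 0.5 moi) added next. Following 44 h of culture, luminescent signal is measured for 15 sec after 15 min with substrate at room temperature.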
FMDV antiviral – High Throughput Screening for Foot and Mouth Disease Virus Antivirals. AID 1159524, 2015. Potency, µM (highest dose often 57.9 µM), inactives show at the top dose activity change, negative = inhibition, actives largely listed as inhibitors. FMDV antiviral cell-based qHTS. hit rate 1.2% among 410,000; calls by dose curve; tested in HEK293T cells; also: read-out not given here; nearly all actives have a fitted effect of over 45% in size
VACV Venus inh – qHTS for Stage-Specific Inhibitors of Vaccinia Orthopoxvirus: Venus Reporter Primary qHTS. Vaccinia virus Venus reporter expression, fluorescence. Potency, µM (highest dose often 36.5 µM), for inactives: at the top dose activity change, negative = inhibition, usual class: inhibitors. hit rate 0.46% among 330,000. AID 720580, 2013; calls by dose curve; tested in A549 cells; also: nearly all actives have a fitted effect of over 30% in size
Numbers without * were called inactive; i = inactive; ? = inconclusive; nt = no result given; ! = not confirmed by another sample; [ ] = dose if it differs, or a comment. Rows were chosen to be rich in hits. Some 5.3% of all compounds tested hit in one or more screens of this group. % is scaled to controls: 0 for no effect and ±100 for the full control effect; potency is read from the fitted curve at half-maximal effect.

SMILES	LASV entry inh	VACV mCherry inh	MARV entry inh	HCV inhibitor	FMDV antiviral	VACV Venus inh
COc1cc(OC)c(OC)cc1/C=C/c1ccc2ccccc2[n+]1C	nt	-14.0%	nt	nt	nt	27.1%
CSc1nc(N(CCO)CCO)c2sc3nc(-c4ccco4)c4c(c3c2n1)CCC4	-3.8%	-19.7%	?	6.31µM*	-29.0%	?
N#C/C(C(=O)NCc1ccco1)=C1\S[C@@H](Cc2ccc(Cl)cc2)C(=O)N1c1ccccc1	nt	nt	15.5%	nt	nt	nt
Cc1ccccc1/C=C/c1cccc[n+]1C	nt	nt	nt	6.31µM*	-7.3%	nt
Cc1ccc(-c2noc(CCC(=O)N3CCN(c4cccc(C(F)(F)F)c4)CC3)n2)cc1	?	nt	?	11.2µM*!	?	?
O=C(CN1N=C(c2ccc(Cl)cc2)CCC1=O)NCc1ccc(F)cc1	11.0%[46.1 µM]	-6.4%	nt	nt	-12.2%	-5.6%
CC(=O)Nc1ccc(NC(=O)C(Sc2ccccc2)c2ccccc2)cc1 (configuration not stated)	-3.8%[46.1 µM]	-7.2%	-10.3%[46.1 µM]	-11.8%	-19.5%	-15.2%
CN1CCC(=C2c3ccccc3C=Cc3ccccc32)CC1	8.2µM*	i	7.08µM*	?	?	-9.2%
COc1cccc(CNC(=O)c2c(OC)cc(=O)n3c2CCN(C(=O)C2CC=CCC2)CC3)c1 (configuration not stated)	nt	-16.0%	nt	nt	1.6%	-9.8%
CCOC(=O)c1c(-c2ccccc2)oc2ccc(OC(C)=O)cc12	?	?	-9.1%	11.2µM*	nt	-23.7%
COc1ccc2nc(NC(=O)C3CCN(S(=O)(=O)c4cccnc4)CC3)sc2c1	nt	?	-9.9%	?	?	?
CCCCCCCC(=O)N/N=C/c1ccc([N+](=O)[O-])o1	nt	nt	nt	?	-14.8%	nt
Cn1c(=O)n(Cc2ccc(Cl)cc2)c(=O)c2c1nc1n2CCN1Cc1ccco1	?	nt	-22.8%	15.8µM*	?	nt
Cc1ccc(C(=O)NC2CCCCC2)cc1-c1ccc(C(=O)NCC2CC2)cc1	1.41µM*	nt	nt	nt	nt	nt
O=C(CNC(=O)C1CCCCC1)OCCOc1ccccc1	nt	-20.8%	nt	nt	nt	3.8%
CC(c1ccco1)N(C(=O)C12CC3CC(CC(C)(C3)C1)C2)c1ccccn1 (configuration not stated)	11.2µM*	nt	?	-16.0%	15.7%	-3.2%
c1ccc(CN2CCN(c3nc4ccccc4c4ccccc34)CC2)cc1	-19.3%	nt	-21.1%	?	-0.5%	-9.5%
C[C@@H]1CN([C@@H](C)CO)C(=O)CCCn2nncc2CO[C@H]1CN(C)S(=O)(=O)c1ccc(-c2ccccc2)cc1	nt	3.7%	nt	nt	?	-14.8%
Cc1ccc(C2CCN(C(=O)c3cnn(-c4ccc(C)c(C)c4)c3C3CCN(C(=O)OC(C)(C)C)CC3)C2)cc1 (configuration not stated)	?	-29.5%	nt	nt	?	-26.0%
Cc1ccc2nc(NC(=O)C3CCN(S(=O)(=O)c4cccs4)CC3)sc2c1	10.3µM*	nt	?	12.6µM*	?	nt
Cn1c(CN2CCCCC2)nc2cc(NC(=O)c3ccccc3Cl)ccc21	11.1%[46.1 µM]	-17.4%	?	?	?	-12.8%
Cc1ccc(-c2cc(C(F)F)n3ncc(C(=O)N4CCN(c5cccc(C)c5C)CC4)c3n2)cc1	?	-13.8%	?	31.6µM*	-0.1%	-7.3%
Cc1c(C(=O)Nc2cccc(C(F)(F)F)c2)oc2ccc(S(=O)(=O)N3CCC4(CC3)OCCO4)cc12	28.6%[46.1 µM]	-14.8%	nt	nt	15.8µM*	-25.3%
O=C(NCc1cccnc1)/C(=C\c1ccc(-c2ccc(Br)cc2)o1)S(=O)(=O)c1ccccc1	12.6µM*	?	?	11.2µM*	3.16µM*	10µM*
COc1ccc(S(=O)(=O)Nc2ccc3oc4c(c3c2)CCCC4)cc1	?	?	10µM*	nt	24.8%	-18.8%
SMILES	LASV entry inh	VACV mCherry inh	MARV entry inh	HCV inhibitor	FMDV antiviral	VACV Venus inh
Cc1cc(O)cc(O)c1/C=N/NC(=O)c1ccc2c(c1)OCCO2	nt	2µM*	nt	nt	-15.8%	?
COc1ccc(CN2C[C@H](Sc3nc4ccccc4[nH]3)C[C@H]2C(=O)N2CCCN(C)CC2)cc1C	nt	2.1%	nt	nt	-11.8%	14.3%
CCCS(=O)(=O)NCc1c(C)ncc2c1CCN(C(=O)c1ccc(Cl)cc1)C2	nt	-5.7%	nt	nt	2.7%	-5.7%
COc1ccc(F)cc1C(=O)C1CCCN(Cc2cnc(C)s2)C1 (configuration not stated)	nt	nt	nt	-9.8%	-17.9%	nt
Cc1ccc(S(=O)(=O)c2nc(S(=O)(=O)c3ccccc3)sc2NCCCOC(C)C)cc1	-32.6%[46.1 µM]	0.8%	3.98µM*	nt	24.7%	-8.3%
CCOC(=O)c1ccc(N2CCOCC2)c(NC(=O)c2c(-c3ccccc3)noc2C)c1	?	-8.5%	1.78µM*	?	-13.2%	-28.7%
O=C1c2ccccc2C(=O)c2c(O)ccc(O)c21	nt	nt	nt	nt	-19.7%	nt
OC(CN1C=CCc2ccccc21)c1ccc(Cl)cc1Cl (configuration not stated)	nt	15.9%	nt	nt	nt	-15.3%
Cc1ccc(S(=O)(=O)N2CCN(c3ccnc4cc(Cl)ccc34)CC2)cc1	-21.6%[46.1 µM]	-12.8%	5.01µM*	?	-9.5%	-4.1%
COc1ccc(CCN2C(=O)C3C4C=CC(C3C2=O)C2C(=O)N(CCc3ccc(OC)c(OC)c3)C(=O)C42)cc1OC (configuration not stated)	?	nt	-6.7%	4.47µM*	?	nt
CCN(CC)CCn1c(=N)n(CC(O)COc2cccc(C)c2)c2ccccc21 (configuration not stated)	?	?	?	6.31µM*	?	-23.2%
CCN(CC)CCNC(=O)COc1ccc(OC)cc1	2.7%[46.1 µM]	-13.7%	-7.8%[46.1 µM]	-11.8%	?	-12.5%
COc1ccc2[nH]c3c(N4CC(C)OC(C)C4)ncnc3c2c1 (configuration not stated)	10.5%	nt	-29.3%	-21.7%	-19.1%	nt
Cc1ccc2nc(C3CCCN(C(=S)Nc4cccc(C)c4C)C3)[nH]c2c1 (configuration not stated)	?	?	?	1.78µM*	nt	?
c1ncc(CCCC2CCNCC2)[nH]1	nt	nt	nt	nt	-7.7%	nt
Cc1ccc(C)c(SCC(=O)NCC(c2ccco2)N2CCCCC2)c1 (configuration not stated)	?	i	12.6µM*	-12.7%	-28.7%	-3.8%
CCCc1ccc(OC(=O)CSc2nnc(-c3cccs3)o2)cc1	-11.4%[46.1 µM]	-9.5%	?	nt	-14.0%	-11.1%
COc1c(OC(C)=O)ccc(/C=C/c2ccc3cccc(OCc4ccccc4)c3n2)c1[N+](=O)[O-]	?	-29.6%	?	7.08µM*	-4.9%	?
Cn1ncc(Cl)c1C(=O)N1CCN(c2ccc(Cl)c(Cl)c2)CC1	7.0%	-14.4%	?	-22.8%	28.2µM*	-14.2%
COc1ccc(OC(=O)N2C/C(=C/c3ccccc3)C(=O)/C(=C\c3ccccc3)C2)cc1	7.08µM*	-6.5%	?	?	31.6µM*	-4.6%
